IL1B NFkB pot: enhances IL-1B driven NFkB nuclear translocation | 94,000 compounds, 0.3% hits | AID 819 | activation, % at 2 µM | HUVEC IL-1B NFkB p65 nuclear translocation imaging;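 active = activation above 40%, about the mean plus 3 SD, also judged a hit on visual image review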;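 also: percent activation is computed from the nuclear over cytoplasmic p65 intensity ratio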
NFkB transloc inh: blocks IL-1B driven NFkB nuclear translocation in HUVEC cells | HUVEC IL-1B NFkB p65 nuclear translocation imaging | inhibition, % at 2 µM | 94,000 compounds, 0.43% hits;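 active = inhibition above about 30% together with a positive call from visual inspection of the well image, limit read from the data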;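 also: nuclear over cytoplasmic p65 intensity ratio measured by imaging; 0% = IL-1B stimulated DMSO wells and 100% = unstimulated DMSO wells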
PTPN22 inh 2: LYP (human) phosphatase inhibition; inhibition, % at 2 µM; recombinant LYP catalytic domain, DiFMUP fluorescence; 96,000 compounds, 0.21% hits; AID 640;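 active = inhibition at 2 µM at or above a set limit, the screen mean plus 3 SD, cut at about 24% in these data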;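 also: 0% = DMSO with enzyme and 100% = enzyme fully blocked by orthovanadate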
Target sequence (Q9Y2R2 whole entry, looked up, the tested form may be a part): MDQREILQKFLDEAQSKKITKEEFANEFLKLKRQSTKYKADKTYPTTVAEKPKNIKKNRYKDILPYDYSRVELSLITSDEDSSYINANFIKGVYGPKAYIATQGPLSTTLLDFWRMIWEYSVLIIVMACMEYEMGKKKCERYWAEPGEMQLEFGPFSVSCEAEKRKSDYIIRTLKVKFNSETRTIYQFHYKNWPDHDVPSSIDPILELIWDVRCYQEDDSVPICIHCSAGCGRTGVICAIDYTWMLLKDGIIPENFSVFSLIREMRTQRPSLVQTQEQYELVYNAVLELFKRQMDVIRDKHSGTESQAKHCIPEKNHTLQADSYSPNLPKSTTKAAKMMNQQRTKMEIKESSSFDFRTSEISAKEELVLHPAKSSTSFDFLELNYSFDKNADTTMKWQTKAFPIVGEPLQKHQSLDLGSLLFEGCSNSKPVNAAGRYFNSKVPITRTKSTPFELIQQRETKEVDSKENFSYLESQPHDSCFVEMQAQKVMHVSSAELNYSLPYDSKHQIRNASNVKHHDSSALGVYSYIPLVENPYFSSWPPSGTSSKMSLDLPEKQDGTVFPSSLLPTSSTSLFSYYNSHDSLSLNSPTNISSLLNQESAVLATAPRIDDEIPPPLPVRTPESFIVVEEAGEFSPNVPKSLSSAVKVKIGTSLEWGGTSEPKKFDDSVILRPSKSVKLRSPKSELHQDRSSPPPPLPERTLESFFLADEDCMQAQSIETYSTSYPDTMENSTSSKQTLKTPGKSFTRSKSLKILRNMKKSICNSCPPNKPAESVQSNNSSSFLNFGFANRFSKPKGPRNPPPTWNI
PTPN22 act: activators of human LYP (PTPN22) phosphatase; Q9Y2R2; recombinant LYP, DiFMUP fluorescence; 0 = plate median, 100 = signal doubled; activation, % at 2 µM; 96,000 compounds, 0.11% hits; AID 697;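 active = activation at 2 µM above a set limit, the mean plus 5 SD, cut at about 37% in these data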
HUVEC tox IL1B: toxic to HUVEC cells under IL-1B stimulation; HUVEC cell count loss, Hoechst imaging, IL-1B stimulated; cell count reduction, % at 2 µM; 94,000 compounds, 0.41% hits;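 active = cell count reduction more than 3 SD above the screen-wide mean, cut at about 70% in these data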;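 also: normalized per plate to untreated control cells as the no-loss baseline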
* marks the source's active call; other numbers are inactive results. Only some compounds are listed: those with a hit (about 1.3% of all), similar ones and a draw of the others.

SMILES	IL1B NFkB pot	NFkB transloc inh	PTPN22 inh 2	PTPN22 act	HUVEC tox IL1B
Cn1c(=O)c2ncn(CC(=O)Nc3cccc(-c4nc5ccccc5s4)c3)c2n(C)c1=O	0.5	-0.5	12.0	-7.2	24.2
COCCCNC(=O)Cn1nnc(-c2ccc(NC(=O)c3ccccc3F)cc2)n1	-43.0	43.0*	7.0	-6.6	-12.7
CCCCCCCCC/C(=N\O)c1ccccn1	13.0	-13.0	28.3*	-26.2	-6.0
O=C(N/N=C/c1ccc2ccccc2c1)c1ccc(COc2ccc3c(c2)CCC3)o1	-9.2	9.3	32.8*	-30.8	-0.6
COc1ccc(-c2nnn(CCc3nn[nH]n3)n2)cc1	-6.2	6.2	8.1	-7.7	-7.8
Cc1onc(-c2c(Cl)cccc2Cl)c1C(=O)N1CCc2ccccc2C1	-2.5	2.5	9.7	-8.1	1.0
Clc1ccc(Sc2cnc3ccccc3n2)cc1	-16.9	16.9	6.5	-3.1	13.8
O=[N+]([O-])c1nn(-c2ccc3c(c2)OCCO3)n(O)c1=NC1CCCCC1	1.1	-3.1	7.6	-8.3	0.8
CC(C)(C)NC(=O)C(c1ccsc1)N(CCc1ccccc1)C(=O)Cn1nnc2ccccc21 (stereo unspecified)	-57.5	57.5*	13.8	-11.9	-1.1
O=C1CCCCCCC1Sc1ccccc1[N+](=O)[O-] (stereo unspecified)	22.7	-22.7	3.1	-0.2	11.0
Cc1cc(C)c(C)c(C(=O)CSc2nnc(C)c(=O)[nH]2)c1C	-3.1	3.1	1.5	-0.9	16.0
O=C(Nc1ccc(-c2cn3ccsc3n2)cc1)C1CC1	16.8	-16.8	6.6	-7.8	-53.8
O=C(CCN1C(=O)c2ccccc2C1=O)Oc1ccc2ccccc2c1	6.9	-6.9	75.0*	-74.4	-12.7
Cc1cc(C)cc(-n2c3nc4ccccc4nc3c3c(=O)n(Cc4ccco4)cnc32)c1	9.7	-9.7	38.0*	-35.8	-1.0
COc1ccccc1/C=c1\sc2nc(-c3ccccc3OC)nn2c1=O	52.3*	-52.3	-7.8	10.4	13.7
O=C(c1cc2ccccc2o1)N1CCN(c2ccccc2Cl)CC1	-18.2	18.2	9.2	-9.7	92.8*
CCOC(=O)/C(=C/c1c2ccccc2cc2ccccc12)NC(=O)c1ccccc1	-96.6	-5.7	4.3	-0.6	91.8*
COc1ccc(C2C(C#N)=C(N)N(c3sc4c(c3C#N)CCCC4)C3=C2C(=O)CC(C)(C)C3)cc1 (stereo unspecified)	16.8	-16.8	0.8	-2.2	12.8
CCC(CC)C(=O)Nc1cc(OC)c(OC)cc1C(=O)O	17.6	-17.6	-1.2	-2.5	0.0
O=C(Nc1cccc2ncccc12)c1ccc(-c2ccc(Br)cc2)o1	-91.3	-3.8	-2.4	6.5	24.5
Cn1c(=O)c2c(nc(SCC(=O)NCc3ccc4c(c3)OCO4)n2Cc2ccc(Cl)cc2)n(C)c1=O	10.1	-10.1	2.0	-1.4	-46.6
CCCc1ccc(Oc2cc(N3CCOCC3)nc(-c3ccccc3)n2)cc1	-4.6	4.6	5.0	-2.9	-13.8
CCOC(=O)CSc1cc(CS(=O)(=O)c2ccccc2)nc(-c2ccccc2)n1	10.8	-10.8	8.1	-5.9	82.7*
COC(=O)c1sccc1NC(=O)c1ccncc1	3.7	-3.7	8.5	-6.0	-9.6
COC(=O)c1ccc(NC(=O)CN2C(=O)CSC2=O)cc1	8.8	-8.8	-7.6	4.4	-26.8
SMILES	IL1B NFkB pot	NFkB transloc inh	PTPN22 inh 2	PTPN22 act	HUVEC tox IL1B
O=C(c1cc(C2CC2)nc2ccc(Br)cc12)N1N=C(C(F)F)CC1(O)C(F)F (stereo unspecified)	-0.5	0.5	-4.9	4.3	2.6
Cc1sc(NC(=O)c2sc3nc4c(C)cccc4cc3c2N)c(C#N)c1C	-5.3	5.3	55.6*	-54.2	-2.5
O=C(c1cc(-c2ccncc2)nc2ccccc12)N1CCN(S(=O)(=O)/C=C/c2ccccc2)CC1	11.3	-11.3	-14.0	17.9	6.2
O=C(Cn1c(-c2cncs2)nc2ccccc21)NCc1ccccc1	-1.6	1.6	-4.0	4.7	90.5*
COc1cccc(NS(=O)(=O)c2ccc3[nH]cc(C(=O)NCCC(C)C)c(=O)c3c2)c1	-19.1	19.1	-4.0	3.1	90.9*
Clc1ccc(C2=C3CCCCn4c(-c5ccccc5)c[n+](c43)C2)cc1	-2.5	2.5	26.4*	-23.6	6.4
Cc1ccccc1-c1cc(C(=O)Nc2sc(C(=O)OC(C)C)c(C)c2C#N)c2ccccc2n1	-2.5	2.5	-0.8	-2.2	10.5
Cn1c(CCNC(=O)c2cccs2)nnc1SCC(=O)Nc1nc(-c2ccccc2)cs1	0.8	-0.8	6.7	-2.4	0.0
COC(=O)c1c[nH]n2c(=O)cc(C)nc12	-47.0	47.0*	2.2	-4.2	5.2
Cc1c(C(=O)OC(C)C)[nH]c2c1C(=O)CC(C)(C)C2	-95.9	95.9*	-9.6	6.5	87.3*
COC(=O)c1sccc1NC(=O)c1sccc1C	-15.9	15.9	-0.1	-2.9	94.1*
O=C(O)c1cccc(S(=O)(=O)NCC2CCCO2)c1 (stereo unspecified)	-93.2	93.2*	-3.5	2.8	90.4*
CCCCOC(=O)Nc1cccc(Cl)c1C	1.2	-1.2	-1.9	3.4	13.2
O=C(N/N=C/c1ccncc1)c1cc2c(ccc3ccccc32)o1	4.0	-4.0	17.6	-14.9	-8.3
Cc1nnc(-n2ncc(C#N)c2N)c2nn(-c3ccccc3F)c(C)c12	21.7	-21.7	-3.9	3.4	-27.3
Cc1nnc(NC(=O)c2ccccc2Br)s1	2.9	-2.9	-1.3	0.0	-31.4
Cc1c(C(=O)Nc2ccc3c(c2)OCO3)sc2ncn(CC(=O)N3CC(C)CC(C)C3)c(=O)c12 (stereo unspecified)	21.1	-21.1	7.8	-10.1	-10.1
O=C(N/N=C/c1cccc([N+](=O)[O-])c1)c1cc2c(ccc3ccccc32)o1	-12.0	12.0	35.4*	-33.7	-31.7
Brc1ccccc1-c1nnc2sc(Cc3ccccc3)nn12	59.1*	-59.1	6.2	-3.7	-20.2
Cc1ccccc1CS(=O)(=O)c1nnc([C@H](Cc2ccccc2)NC(=O)OC(C)(C)C)o1	-5.0	5.0	2.6	-1.7	-3.4
C=CCOc1ccccc1/C=c1\sc2nc(-c3oc4ccccc4c3C)nn2c1=O	-7.3	7.3	4.7	-5.8	18.7
O=C(c1ccc(F)cc1)N1CCCCC(Sc2nnc3ccccn23)C1=O (stereo unspecified)	-30.1	30.1*	7.7	-5.5	-12.3
COc1ccc(C(C)=O)cc1CSc1nc2cc(Cl)ccc2o1	-8.7	8.7	-2.6	4.7	88.1*
COc1ccc(-c2nn3c(-c4ccccc4)nnc3s2)cc1	0.4	-0.4	1.7	-2.3	-9.4
COC(=O)C1=C(C)N(CCc2ccccc2)C(=O)C1	-87.6	87.6*	-7.2	6.6	92.6*
O=C1c2cccc3c([N+](=O)[O-])ccc(c23)C(=O)N1c1ccc(Cl)cn1	-30.1	30.1*	5.0	-1.6	83.1*
CCCCCCCOC(=O)C1=C(C)Nc2ncnn2C1c1cccs1 (stereo unspecified)	40.9*	-40.9	-1.5	2.9	0.8

Source: PubChem BioAssay (Columbia University Molecular Screening Center)
